Cruzain Triton: blocks cruzain activity in presence of Triton detergent | P25779 | purified cruzain, Z-FR-AMC fluorescence, 0.01% Triton | Potency, µM, hits mostly inhibitors | 200,000 tested, 0.43% active | AID 1478; note: nearly all actives have a fitted effect of over 40% in size
Target sequence (P25779 123-467 limits assumed): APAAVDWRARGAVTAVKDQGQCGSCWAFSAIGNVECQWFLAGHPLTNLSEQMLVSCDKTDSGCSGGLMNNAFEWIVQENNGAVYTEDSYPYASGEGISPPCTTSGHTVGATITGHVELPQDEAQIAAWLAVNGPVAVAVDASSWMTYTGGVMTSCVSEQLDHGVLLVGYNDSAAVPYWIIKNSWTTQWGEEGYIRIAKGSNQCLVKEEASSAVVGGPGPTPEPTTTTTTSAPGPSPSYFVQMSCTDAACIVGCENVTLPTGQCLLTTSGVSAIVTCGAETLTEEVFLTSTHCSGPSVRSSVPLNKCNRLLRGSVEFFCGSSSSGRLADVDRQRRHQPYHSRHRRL
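Sodium acetate buffer (100 mM, pH 5.5) containing 5 mM DTT and 0.01% Triton X-100 hosted 1.5 nM cruzain and test compound for 15 min at room temperature. Cleavage of 2 uM Z-FR-AMC was then tracked by fluorescence.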
Cruzain noTriton: inhibitors of Trypanosoma cruzi cruzain without detergent. Potency, µM, actives largely listed as inhibitors. purified cruzain, Z-FR-AMC fluorescence, no detergent. 200,000 tested, 2.3% active; note: nearly all actives have a fitted effect of over 40% in size
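Purified cruzain at 1.5 nM, pre-incubated 15 min with compound at room temperature in 100 mM sodium acetate pH 5.5, 5 mM DTT, 0.00005% Triton X-100. Reaction started with 2 uM Z-FR-AMC; AMC fluorescence increase over 60 s gives rate.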
Of the large screens only hits and unclear results are named; the others gave an inactive call; ! = a repeat was not active. Sampled rows, rich in hits. Any-hit rate of the full collection: about 2.5%. Calls come from the whole dose curve; as a rule, active = well fitted curve in the direction sought with a large enough effect; inconclusive = small, poorly fitted or top-dose-only effect, or another doubt; inactive = no such curve, though single readings can be large; an effect the other way counts as inactive or inconclusive.

N=C(N)SCCN1CCCCC1	none
Cc1cccc(NC(=O)Cn2c(=O)n(Cc3ccc4c(c3)OCO4)c(=O)c3ccccc32)c1	Cruzain noTriton 20µM
Cn1cc(CCCC(=O)NCc2ccccc2Cl)c2ccccc21	none
CCN1c2ccccc2-c2nc(SCC(=O)Nc3ccc(C)c(Cl)c3)ncc2S1(=O)=O	Cruzain noTriton inconclusive
CCc1nn(CC(=O)NCCCc2ccccc2)c(=O)c2cc3ccccc3n12	none
CCOC(=O)c1sc(NC(=O)c2ccncc2)c(C#N)c1C	none
Cc1ccc(NC(=O)c2ccc(-c3ccccc3)s2)cc1	Cruzain noTriton 12.6µM
COc1ccc(CNc2nc(SCc3ccc(Cl)cc3)nc3ccccc23)cc1	none
Cc1cccc(C)c1NC(=O)c1cc(S(=O)(=O)N2CCc3ccccc3C2)ccc1F	Cruzain noTriton inconclusive
Cc1cc2oc(=O)cc(CN3CCOCC3)c2cc1C	none
Cc1ccc(-c2nnc(Nc3ccc(Cl)c(Cl)c3)c3ccccc23)cc1S(=O)(=O)NCCO	none
Cc1ccc2onc(CNC(=O)Nc3cc(F)ccc3F)c2c1	none
COC(=O)c1ccc(-c2nc3cc(N)ccc3o2)cc1	none
CC(=O)c1ccc(NC(=O)CC2Sc3ccccc3NC2=O)cc1 (configuration not stated)	none
O=C(Nc1ccc(Cl)cc1)c1ccc2c(c1)N(Cc1ccccc1)CCS2	Cruzain noTriton 32µM
CC(C)CCC(C)N=Cc1c(O)n(Cc2ccccc2)c(=O)c2ccccc12 (configuration not stated)	Cruzain noTriton inconclusive
NCc1ccc(-c2nc3ccccc3o2)cc1	Cruzain noTriton 13µM
C=CCn1cc(/C=N\NC(=O)c2cc3c(ccc4ccccc43)o2)c2ccccc21	Cruzain noTriton 16µM
Cc1ccc(C(c2sc3nc(-c4ccco4)nn3c2O)N2CCN(c3ccc(F)cc3)CC2)cc1 (configuration not stated)	none
O=S1(=O)c2ccccc2N(Cc2cccc(C(F)(F)F)c2)c2ccccc21	Cruzain noTriton inconclusive
CCCC(=O)NC(=S)Nc1ccccc1C(F)(F)F	none
C/C(CC(=O)Nc1cccc(Cl)c1)=N\NC(=O)Cc1ccc(Cl)cc1	none
Cc1cc(C)c(S(=O)(=O)N2CCN(c3ccc([N+](=O)[O-])c(NCc4ccco4)c3)CC2)c(C)c1	Cruzain noTriton 6.3µM
CCCOc1ccc(-c2c(C(=O)N/N=C/c3ccc(OC)cc3)nnn2-c2nonc2N)cc1	Cruzain noTriton inconclusive
O=c1cc(CF)[nH]c(=S)[nH]1	none
COc1cccc(NC(=O)Cn2c(=O)n(Cc3ccc(C(=O)NCc4ccc5c(c4)OCO5)cc3)c(=O)c3ccccc32)c1	Cruzain noTriton 13µM
CC1(C)O[C@@H]2[C@@H](O1)C(c1ccccc1)(c1ccccc1)OP(=O)(O)OC2(c1ccccc1)c1ccccc1	Cruzain noTriton inconclusive
NC(N)=N/N=C/c1ccccc1	none
CCOC(=O)c1c(NC(=O)c2ccccc2Cl)sc2c1CCCC2	none
CCC1(c2ccc(F)cc2)NC(=O)N(CC(=O)Nc2ccc(-c3nc4ccc(C)cc4s3)cc2)C1=O (configuration not stated)	Cruzain noTriton 13µM
CCOc1ccc(NC(=O)C2CC(=O)N(CC)C(=Nc3ccc4c(c3)OCO4)S2)cc1 (configuration not stated)	none
Nc1ccncc1	Cruzain Triton 3.16µM!, Cruzain noTriton 3.55µM!
CCCCN(CCCC)S(=O)(=O)c1ccc(NC(=O)c2c(-c3ccccc3)noc2C)cc1	none
Cc1ccc(OCCn2c(-c3ccc(Br)cc3)nc3ccccc3c2=O)cc1C	none
COc1ccc(OC(C)C(=O)NCc2nc(-c3ccc(Cl)cc3)no2)cc1 (configuration not stated)	none
CC1(C)Cc2c(C#N)c(NCCN3CCOCC3)nc(-c3ccco3)c2CO1	none
COc1cc(Sc2ccc(C)cc2)c(OC)cc1N	Cruzain noTriton 15.8µM
CCOC(=O)c1cccc(NC(=O)CCS(=O)(=O)c2ccc3c(c2)CC(=O)N3C)c1	none
COc1cccc(Nc2sc(C(=O)c3ccc(F)cc3)c(N)c2C(=O)NCc2ccc(Cl)cc2)c1	none
CNC(=O)NC(=O)C(C)OC(=O)c1c2c(nc3ccccc13)/C(=C/c1cccs1)CC2 (configuration not stated)	none
CCOc1ccc(NC(=O)CC2C(=O)N(c3ccc(C)cc3)C(=O)N2C2CCCCC2)cc1 (configuration not stated)	none
CCCCN(C)S(=O)(=O)c1ccc(C(=O)Nc2ccc(-c3nc4ccc(C)cc4s3)cc2)cc1	none
O=C(CSc1nnc2c(n1)[nH]c1ccccc12)Nc1ccc2c(c1)OCO2	Cruzain noTriton 25µM
O=c1[nH]c2cc(Br)cnc2nc1/C=C(\O)c1ccc(F)cc1	Cruzain noTriton 25µM
CN(C)c1ccc(/C=C2\SC(=O)N(CC(O)Cn3c4ccccc4c4ccccc43)C2=O)cc1 (configuration not stated)	Cruzain noTriton 5µM
COc1ccc(C(=O)NCC(=O)N=Nc2c(O)n(Cc3ccccc3)c3ccccc23)cc1OC	none
O=C(Nc1ccc2c(c1)CCC2)c1cccc(S(=O)(=O)N2CCN(c3ccccc3)CC2)c1	Cruzain noTriton 25µM
C[C@H](Br)CN(C[C@H](C)Br)c1ccc2c(c1)Cc1ccccc1-2	none
Cc1cccc(CS(=O)(=O)c2nnc([C@H](Cc3ccccc3)NC(=O)OC(C)(C)C)o2)c1	Cruzain Triton 15.8µM, Cruzain noTriton 15.8µM
COc1cc(NC(=O)COC(=O)CNC(=O)c2ccc(C)cc2)c(C)cc1[N+](=O)[O-]	Cruzain Triton 12.6µM, Cruzain noTriton 12.6µM
O=C(Nc1c(C(=O)c2ccccc2)oc2ccccc12)c1cc(=O)c2ccccc2o1	none
O=c1[nH]c(/C(Cl)=C/c2cccc(C(F)(F)F)c2)nc2cc(Cl)ccc12	Cruzain noTriton 3.2µM
COC(=O)c1ccccc1NC(=O)C1(c2cccs2)CCOCC1	none
COc1ccc(C2CC(=O)c3c([nH]c(C(=O)OCc4ccccc4)c3C)C2)cc1OC (configuration not stated)	none
Nc1ccc(N2CCCCCC2)cc1	Cruzain noTriton 32µM
Cc1ccc(C(=O)NC(=S)N2CCN(c3ccc([N+](=O)[O-])cc3)CC2)cc1	none
CSc1ccc(C2CC(=O)Oc3c2c(=O)n(C)c2ccccc32)cc1 (configuration not stated)	none
O=C(N/N=C/C=C/c1ccccc1)c1cc2c(ccc3ccccc32)o1	Cruzain Triton inconclusive, Cruzain noTriton 10µM
Cc1cc(C)c(NC(=O)CSc2nc3ccccc3c3nc(CCn4cncc4C)nn23)c(C)c1	none
CC(/C=C/c1ccc(N(C)C)cc1)=N\N=C(/N)SC1CC(=O)N(c2ccc(C(=O)O)cc2)C1=O (configuration not stated)	Cruzain Triton inconclusive, Cruzain noTriton 10µM
O=Cc1c2[nH]c3ccccc3c2cc2[nH]c3ccccc3c12	Cruzain noTriton 25µM
O=C(/C=C/c1ccco1)NC(=S)Nc1ccc(O)c(-c2nc3ccccc3s2)c1	Cruzain noTriton 7.9µM
O=C(NCc1ccccc1)c1ccc2c(c1)N(Cc1cccc(Cl)c1)C(=O)c1ccccc1S2(=O)=O	Cruzain noTriton inconclusive
COCCNC(=O)CCCn1c(=O)c2ccccc2n(CC(=O)NCCC2=CCCCC2)c1=O	none
Cc1ccc(N=Cc2nc(/C=C/c3cccc([N+](=O)[O-])c3)oc2O)cc1	Cruzain noTriton 5µM
COc1ccc(NS(=O)(=O)c2ccc3nc(COc4ccc5ccccc5c4)[nH]c3c2)cc1	Cruzain noTriton inconclusive
O=C(Nc1cc(-c2ccccc2F)nn1-c1ccccc1)c1ccccc1Br	Cruzain noTriton 31.6µM
N[C@@H](Cc1ccccc1)P(=O)(O)O	none
O=C(Cc1ccc(Cl)cc1)Nc1ccc2oc(-c3ccncc3)nc2c1	none
Cc1ccc2nc(-c3ccc(NC(=O)CN4C(=O)c5ccccc5C4=O)cc3)sc2c1	none
Cc1ccc(S(=O)(=O)c2cc(OC(=O)c3ccco3)ccc2OC(=O)c2ccco2)cc1	none
